Results published in PubChem BioAssay (NCATS).
Records with an inconclusive call do not appear. Unmarked numbers belong to inactive results. Active and inactive are the calls of the source. The call rests on the fitted dose curve; in most records, active means well fitted cell-killing curve with a large enough effect; inconclusive means small, poorly fitted or top-dose-only effect; inactive means flat fitted curve, though single readings scatter.

Assay: Cellular viability qHTS for adrenocortical cancer (ACC) cell line NCI-H295R (AID 1963990); further: nearly all actives have a fitted effect of over 60% in size
Settings: CellTiter-Glo ATP luminescence, 48 h; series mostly up to 46.1 µM; activity change, negative = viability loss: at the top concentration
Text: PI: Naris Nilubol, MD Surgical Oncology Program, National Cancer Institute (NCI) National Institute of Health (NIH), Bethesda, Maryland Adrenocortical cancer (ACC) is a rare malignancy with poor survival outcomes and few treatment options. Currently, mitotane is the only FDA-approved therapy for ACC. Although adjuvant radiation therapy is rarely utilized, it has the potential to improve survival in select cases. Through a quantitative high-throughput drug screen (qHTS), we identified auranofin (AF), a thioredoxin reductase (TXNRD) inhibitor, as a promising candidate drug. This study aims to evaluate whether AF can enhance the efficacy of radiation therapy in the treatment of ACC. Two human ACC cell lines, SW-13 and NCI-H295R, were screened using the National Center for Advancing Translational Sciences (NCATS) Pharmaceutical Collection (NPC) and the Mechanism Interrogation PlatE (MIPE) library (~4,991 compounds). CellTiter-Glo (Cat # G7570, Promega, Madison, WI) was utilized to measure cell viability. Described herein are the results of the corresponding viability assay.
PROTOCOL TABLE (as described by Inglese J, Shamu CE and Guy RK. 2007) SEQUENCE No. (e.g., 1, 2, 3, etc.); […] (e.g., Cells, Incubation, Reagent, etc.); VALUE; DESCRIPTION. 1; Cells; 5 uL; white, solid-bottom, 1536-well tissue-culture treated plates. 2; Time; overnight culture at 37C with 5% CO2. 3; Compounds and control; 23 nL; Kalypsis pin tool (Wako USA) equipped with a 1536-well pin head to transfer to the assay plates. 4; Time; 48 hours; 37C with 5% CO2. 5; Reagent; 4 uL; CellTiter-Glo luminescent substrate mix. 6; Time; 20 min at room temperature. 7; Detection; Luminescence; ViewLux plate reader NOTES (numbers refer to Sequence numbers above) 1. NCI-H295R cells were harvested from a T175 flask and resuspended in ITS-supplemented DMEM serum-free medium at a concentration of 300 000 cells/mL. Then 5 uL of resuspended cells were dispensed into each well of white, solid-bottom, 1536-well tissue-culture-treated plates using a multidrop combi dispenser. The plates were covered with stainless steel gasket lids. 2-3. The plates were cultured overnight at 37C with 5% CO2. Twenty-three nL of compounds (eight selected concentrations from the NPC / MIPE) or positive control (10 mM stock of bortezomib) in DMSO was transferred to each well of the assay plate using a pin tool (Kalypsys, San Diego, CA, USA). The final concentration of the compounds in the 5 uL assay volume ranged from 0.5 nM to 46 uM. 4-6. After 48 hours of incubation at 37C and 5% CO2, 4 uL of CellTilter-Glo luminescent substrate mix (Promega, Madison, WI, USA) was added to each well. Then the plates were incubated for 20 minutes at room temperature. 7. After incubation, luminescence was measured using a ViewLux plate reader (PerkinElmer, Waltham, MA, USA) with a clear filter was used to measure the number of metabolically competent cells. To determine compound activity in the qHTS assay, the titration-response data for each sample was plotted and modeled by a four-parameter logistic fit yielding IC50 and efficacy (maximal response) values. Raw plate reads for each titration point were normalized relative to positive control ([…], 100% inhibition) and DMSO-only wells (basal, 0%). REFERENCES: Inglese J, Shamu CE and Guy RK, Reporting data from high throughput screening of small molecule libraries, Nature Chemical Biology, 2007, 3(8): 438-441. doi.org/10.1038/nchembio0807-438.

SMILES	Potency	activity change, negative = viability loss
CCCSS/C(CCO)=C(\C)N(C=O)Cc1cnc(C)nc1N	9.2 µM (active)	
C=CC[N+]1([C@H]2C[C@H]3[C@@H]4CC[C@H]5C[C@H](O)[C@@H](N6CCOCC6)C[C@]5(C)[C@H]4CC[C@]3(C)[C@H]2OC(C)=O)CCCC1		-24.1%
NCCNc1cccc2ccccc12	20.6 µM (active)	
Cc1nc2n(c(=O)c1CCN1CCC(C(=O)c3ccc(F)cc3)CC1)CCS2		-28.2%
OCCN1CCN(CCCN2c3ccccc3C=Cc3ccccc32)CC1		-28%
C/C=C(/C(=C/C)c1ccc(OC(C)=O)cc1)c1ccc(OC(C)=O)cc1	23.1 µM (active)	
C[C@H](N)C(=O)N[C@@H](C)C(=O)NC1[C@H]2CN(c3nc4c(cc3F)c(=O)c(C(=O)O)cn4-c3ccc(F)cc3F)C[C@@H]12 (stereo not given in full)		-15.9%
Cc1cc(O)c2ccccc2c1O	20.6 µM (active)	
C[C@H]1CN(C2COC2)CCN1c1ccc(Nc2cc(-c3ccnc(N4CCn5c(cc6c5CC(C)(C)C6)C4=O)c3CO)cn(C)c2=O)nc1		-1.69%
NC1=NCC2c3ccccc3Cc3ccccc3N12 (stereo not given)		-21.4%
N#Cc1ccc(Oc2ccc3c(c2)COB3O)cc1		-8.51%
Cn1ncnc1[C@H]1c2n[nH]c(=O)c3cc(F)cc(c23)N[C@@H]1c1ccc(F)cc1		-20.2%
CCCCOC(=O)c1ccc(N)cc1		-16.9%
CS[C@H]1SC[C@@H]2C(=O)N(C)[C@H](C(C)C)C(=O)OC[C@H](NC(=O)c3cnc4ccccc4n3)C(=O)N[C@H](C)C(=O)N(C)[C@H]1C(=O)N(C)[C@H](C(C)C)C(=O)OC[C@H](NC(=O)c1cnc3ccccc3n1)C(=O)N[C@H](C)C(=O)N2C	0.1 µM (active)	
CCn1c(=O)c2c(nc(/C=C/c3ccc(OC)c(OC)c3)n2C)n(CC)c1=O		-8.7%
CC(O)c1cc(C(=O)N[C@@H](C)Cn2ccc(-c3ccc(C#N)c(Cl)c3)n2)n[nH]1 (stereo not given in full)		0.758%
c1ccc(OCc2ccc(CCCN3CCOCC3)cc2)cc1		-14.6%
COc1ccc([C@@H]2Sc3ccccc3NC(=O)[C@@H]2O)cc1	23.1 µM (active)	
O=C(NO)c1cnc(NC2(c3cccc(F)c3)CCCCC2)nc1	3.16 µM (active)	
Cn1cc(C(=O)[C@@H]2CCc3nc[nH]c3C2)c2ccccc21		-12.9%

SMILES	Potency	activity change, negative = viability loss
O=C1NCN(c2ccccc2)C12CCN(CCCC(c1ccc(F)cc1)c1ccc(F)cc1)CC2	3.26 µM (active)	
COc1ccc2c(c1)C(=O)N(CCc1ccc(S(=O)(=O)NC(=O)NC3CCCCC3)cc1)C(=O)C2(C)C		-19.5%
CC(C)=CCOc1ccc(/C=C/C(=O)c2ccc(OCC=C(C)C)cc2OCC(=O)O)cc1	9.2 µM (active)	
C[C@H]1[C@H](C)CC[C@]2(C(=O)O)CC[C@]3(C)C(=CC[C@@H]4[C@@]5(C)C[C@@H](O)[C@H](O)[C@@](C)(CO)[C@@H]5CC[C@]43C)[C@H]12		-12.5%
NC(=S)N/N=C/c1ncccc1N		-1.6%
Nc1ccc2c(c1)CN1C(=O)c3ccccc3C1=N2		-21% [at 20 µM]
Cn1cc(/C=C2\C(=O)Nc3cccnc32)c2ccccc21		-21.5%
C[C@@H](c1ccc2nccn2c1)n1nnc2ncc(-c3cnn(C)c3)nc21		-13.2%
CC1(COc2ccc(CC3SC(=O)NC3=O)cc2)CCCCC1 (stereo not given)	16.4 µM (active)	
O=C(O)c1c(O)c(-c2ccccc2)nc2ccccc12		-12.2%
O=C1Nc2ccccc2C1(c1ccc(O)cc1)c1ccc(O)cc1		0.0188%
O=C1NC(=O)/C(=C/c2ccc3nccnc3c2)S1		-24.2%
CCOC(=O)N1CCC(Nc2ccc(Cl)cc2N)CC1	16.4 µM (active)	
O=C(CCCN1CCC(O)(c2ccc(Br)cc2)CC1)c1ccc(F)cc1		-0.419%
N[C@H](C(=O)O)[C@@H](O)c1ccc(O)c(O)c1		-18.1%
CCOC(=O)C1=C(C)NC(C)=C(C(=O)OC)C1c1cccc([N+](=O)[O-])c1 (stereo not given)	16.4 µM (active)	
NS(=O)(=O)Oc1ccc2c3c(c(=O)oc2c1)CCCCC3		-1.46%
CC#CC(=O)N1CCC[C@H]1c1nc(-c2ccc(C(=O)Nc3ccccn3)cc2)c2c(N)nccn12		-28.9% [at 20 µM]
Nc1ncnc2c1c(COc1cccc(Cl)c1)nn2C1CCOCC1		-23.2%
Nc1nccc(-c2c(-c3ccc(F)cc3)ncn2C2CCCCC2)n1		-27.6%
